Values joined by “and” are separate entries in the source; they are usually repeats but may differ in a detail not shown here. Identical values can stand only once. Among all 260,000 compounds or so, about 1,500 (0.58%) were called active. Inconclusive results (about 5%) are left out.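 Rule for the calls: active = inhibition above a set limit at one or more doses, reproduced on every date tested; inconclusive = results disagree between test dates, or hit never tested in dose response; inactive = the rest.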 These entries were drawn from the full list. Entries with a potency or affinity are not part of this list.
biological target: Virion infectivity factor (Human immunodeficiency virus type 1 group M subtype B (isolate BH10)) + Virion infectivity factor (Human immunodeficiency virus type 1 group M subtype B (isolate BRU/LAI)) + Virion infectivity factor (Human immunodeficiency virus type 1 group M subtype B (isolate PCV12)) + Virion infectivity factor (Human immunodeficiency virus type 1 group M subtype B (isolate HXB2)) + DNA dC->dU-editing enzyme APOBEC-3G (Homo sapiens) (UniProt P69720+P69721+P69722+P69723+Q9HC16); assay: inhibitors of Vif binding to APOBEC3G peptide, primary screen, biochemical, TR-FRET, GST-Vif 1-94, biotin-A3G peptide, dose response retest (AID 1117319); conditions: stronger effect = higher value;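 note: Vif residues 1-94 fused to GST binding biotinylated APOBEC3G peptide 110-148; 0% = full assay without inhibitor and 100% = GST in place of GST-Vif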

inhibition, inactive:
OCCNC(=S)Nc1ccc(Cl)c(Cl)c1 1.22%
COc1ccc(C2CC(=O)N3CN(c4ccc(C)c(Cl)c4)CSC3=C2C#N)cc1OC (centres undefined) 13%
COc1ccc(OC)c(C2CC(=O)N3CN(c4ccc(C)c(Cl)c4)CSC3=C2C#N)c1 (centres undefined) 6.54%
C=CC1=CCN(S(=O)C(C)(C)C)[C@@H]1CCO (some centres undefined) -5.14%
O=C(NNS(=O)(=O)c1ccccc1)c1ccc(O)cc1 12.2%
C=CCN(C(=O)c1ccccn1)C(C(=O)NCc1ccccc1)c1ccccc1F (centres undefined) 6.79%
CCOC(=O)C1CCN(C(c2ccc(OC)c(OC)c2)c2sc3nc(C)nn3c2O)CC1 (centres undefined) -0.48%
Cc1nc2sc(C(c3cccs3)N3CCC(C(N)=O)CC3)c(O)n2n1 (centres undefined) 4.3%
COc1ccccc1/C=C/C=N/NC(=O)c1ccco1 -2.59%
COC(=O)c1cc(CSc2nc3ccccc3[nH]2)oc1C -2.28%
CCCN(CCC)C(=O)c1ccc2c(c1)OCO2 14.8%
CCN(C(=O)CCS(=O)(=O)c1ccc(Br)cc1)c1ccc2c(c1)OCO2 27.3%
COc1ccc(S(=O)(=O)NCC(=O)NCc2cc(=O)n(C)c(=O)n2C)cc1 -1.92%
O=c1[nH]c2ccccc2n2c(C(F)(F)F)nnc12 -5.29%
O=c1[nH]c2ccccc2n2c(-c3ccncc3)nnc12 4.55%
Cc1sc(N(C(=O)CCc2ccccc2)c2ccc(C(=O)O)cc2)nc1-c1ccccc1 -5.7%
COc1ccc(C(=O)NCCS(=O)(=O)NC2CCCC2)cc1 -8.13%
CC(=O)Cn1c(=O)oc2ccccc21 0.93%
CCOC(=O)c1c(C)[nH]c(C(=O)Cn2c(=O)oc3ccccc32)c1C -6.81%
Cc1ccccc1CS(=O)(=O)Cc1ccc(C(=O)NCCCN2CC(C)CC(C)C2)o1 (centres undefined) 28%
COc1ccc(S(=O)(=O)NCCSCc2ccco2)cc1 24%
Cc1ccc(S(=O)(=O)NCCSCc2ccco2)cc1 -0.39%
O=C1NC[C@@H](Cc2cccc3ccccc23)N(CC2CCCCC2)C1=O 5.43%
COc1ccc(/C=C2\C(=O)NCC(=O)N2Cc2ccccc2)cc1 -2.05%
CC1=C/C(=N\OS(=O)(=O)c2ccccc2)C(C)=CC1=O 19.9%
CC1=CC(=O)C=C(C)C1=NOS(=O)(=O)c1ccccc1 9.66%
Cc1cccc(NS(=O)(=O)c2nnc(NC(=O)CC(C)C)s2)c1 -2.78%
C=CCn1c(C)cc(-c2csc(NCC)n2)c1C 32.5%
CCCn1c(C)cc(-c2csc(N)n2)c1C 11.8%
COc1ccc(-n2ccc(=O)c3c2CCCC3=O)cc1 9%
COc1ccc(N2C3=C(CC4=C2CC(C)(C)CC4=O)C(=O)CC(C)(C)C3)cc1 24.6% and 5.22%
Nc1cc(=O)[nH]c(SCc2ccc(Cl)cc2Cl)n1 -1%
CCN(CC(=O)Nc1ccccc1C(F)(F)F)C(=O)Cn1c(=O)cnc2ccccc21 -3.46%
Cc1nc2sc3c(c2c(=O)o1)CCC3 11.5%
O=c1[nH]c2sc3c(c2c2nncn12)CCCC3 24.3%
Cc1cccnc1NC(=O)c1ccc(S(=O)(=O)N2CCCCCC2)cc1 -2.42%
Cc1ccc(CN2CCC[C@]3(N[C@H](c4ccc(C(F)(F)F)cc4)[C@@H]4C(=O)N(Cc5ccccc5)C(=O)[C@@H]43)C2=O)cc1 5.48%
Nc1nc2cc(S(=O)(=O)N3CCOCC3)ccc2o1 -2.39%
CCn1c2ccccc2c2nc3cc(S(=O)(=O)N4CCOCC4)ccc3nc21 2.64%
O=C(OCn1nnc2ccccc2c1=O)c1cccnc1Cl 0.6%
COc1nc(NCCC2=CCCCC2)nc(OC)n1 -1.44%
CCOC(=O)N1CCN(C(=O)c2cc(C)no2)CC1 -3.25%
CC(=O)N/C(=C\c1ccccc1)C(=O)OCC(=O)N(CC(C)C)c1c(N)n(Cc2ccccc2)c(=O)[nH]c1=O 4.02%
COc1ccc(C(=O)OCC(=O)Nc2ncc([N+](=O)[O-])s2)cc1OC 5.33%
CC(C)CC(=O)Nc1ncc([N+](=O)[O-])s1 8.92%
O=C(COC(=O)c1cccc([N+](=O)[O-])c1)Nc1ncc(Br)s1 1.23%
Cc1csc(NC(=O)CSc2nncn2C)n1 7.24%
C=CCn1c(SCC(=O)NCc2ccc3c(c2)OCO3)nc2scc(-c3ccccc3)c2c1=O -40.6%
Cc1ccsc1C(=O)Nc1nc2ccccc2[nH]1 -12.8%
COc1ccc(NC(=O)C2(c3ccc(NC(=O)c4ccc(OC)c(OC)c4)cc3)CCCC2)cc1 0.05%
O=C(Nc1ccc(Br)cn1)C1CCCN1S(=O)(=O)c1ccccc1 (centres undefined) 4.08%
CC1=CCC2C(=O)N(c3nc4ccccc4n3C)C(=O)C2C1 (centres undefined) 24.7%
Cc1cccc(N2C(=O)CC(N(O)c3ccccc3)C2=O)c1 (centres undefined) 3.45%
O=C(/C=C/c1cccs1)N1CCN(c2ccc(F)cc2)CC1 3.81%
O=C(/C=C/c1cccs1)N1CCN(c2ccccc2)CC1 -0.91%
COC(=O)CC1C(=O)NCCN1C(=S)NC(=O)c1ccccc1[N+](=O)[O-] (centres undefined) 13.4%
COc1ccc2c(c1)c(=O)oc1cc(OCC(=O)N3CCCC(C)C3)ccc12 (centres undefined) -1.48%
COc1ccc2c(c1)c(=O)oc1cc(OCC(=O)NC3CC3)ccc12 -2.02%
CCCOC(=O)c1ccc(NC(=O)c2ccccc2[N+](=O)[O-])cc1 -4.31%
CCN(CC)S(=O)(=O)c1ccc(C(=O)OC2CCCCC2CN(C)C)cc1 (centres undefined) -1.05%
COc1ccc(CCNS(=O)(=O)CCNC(=O)c2ccccc2)cc1 -6.03%
CC(/C=C/c1ccc(C)o1)=C\C(=O)O 2.74%
CC(/C=C/c1ccc(Cl)o1)=C\C(=O)O 27.4%
O=C1C2C3CCC(C3)C2C(=O)N1CNc1ccccc1 (centres undefined) -1.35%
Cc1ccc2[nH]c(=O)c(CN(C(=O)c3cccc([N+](=O)[O-])c3)C(C)(C)C)cc2c1 -6%
CN(Cc1ccccc1)S(=O)(=O)c1ccc(Cl)c(C(=O)NCCCN2CCOCC2)c1 -5.26%
CC1(OC(=O)CCc2ccccc2)C(=O)C=C2C=C(c3ccc(C#N)cc3)N(C(CO)CO)C=C2C1=O (centres undefined) 0.31%
CC(C)CN1C=C2C(=O)C(C)(OC(=O)C3CCCC3)C(=O)C=C2C=C1c1ccsc1 (centres undefined) 28.7%
CC1(OC(=O)C2CCCC2)C(=O)C=C2C=C(c3ccsc3)N(C(CO)CO)C=C2C1=O (centres undefined) 15.2%
CC1(OC(=O)CCc2ccccc2)C(=O)C=C2C=C(c3ccc(C#N)cc3)N(CC3CC3)C=C2C1=O (centres undefined) -1.42%
COc1ccc(-c2ccc(SCC(=O)N3CCOCC3)nn2)cc1OC 2.85%
COc1ccccc1OCCCC(=O)Nc1nnc(C2CCCO2)s1 (centres undefined) -0.39%
Cc1nn2c(=S)[nH]nc2[nH]c1=O 14.1%
Cc1n[nH]c(=S)n(/N=C/c2cccs2)c1=O -1.81%
COC(=O)[C@H]1C[C@@H]1[C@H](NC(=O)OCc1ccccc1)c1ccccc1 -8.43%
COC(=O)[C@H]1C[C@@H]1[C@H](NC(=O)[C@H]1C[C@@H]1[C@H](NC(=O)OCc1ccccc1)c1ccccc1)c1ccccc1 25.9%
Cc1ccc2cc3cc(C(=O)NCCCN4CCCC4)oc3nc2c1 -1.36%
CC1=NN(c2cc(Cl)c(S(=O)(=O)O)cc2Cl)C(=O)C1 8.79%
O=C(O)C1=NN(c2ccccc2)C(=O)C1 13.7%
COCCCn1c(SCC(N)=O)nnc1-c1ccccc1 2.76%
C=CCN1C(=O)/C(=C/c2ccsc2)SC1=S 21.3%
COc1ccc(CN(CC(=O)NC2CCCC2)C(=O)c2onc(C(N)=O)c2N)cc1 30.2%
COc1cccc(CN2C(=O)CN(C3CCCCC3)C(=O)C2c2ccc(F)cc2)c1 (centres undefined) 1.82%
CC1=CC(C)(C)Nc2ccc(OC(=O)c3ccco3)cc21 16.4%
CC1=CC(C)(C)Nc2ccc(OC(=O)CN3C(=O)c4ccccc4C3=O)cc21 19.2%
Cc1ccc(OC(=O)c2cccnc2)cc1 -1.57%
CC1=CC(C)(C)Nc2ccc(OC(=O)CCN3C(=O)c4ccccc4C3=O)cc21 3.55%
CC(Oc1ccccc1F)C(=O)/C=C/N(C)C (centres undefined) 5.44%
O=C(Nc1ccc(Oc2ccccc2)nc1)C1CCCCN1Cc1ccco1 (centres undefined) 9.99%
O=C(Nc1cccnc1)c1ccc(S(=O)(=O)c2ccccc2)cc1 -0.77%
O=C(NCc1ccccc1)C(=O)NCC1OCCCN1S(=O)(=O)c1cccs1 (centres undefined) -3.27%
NC(=O)Nn1c(CCC(=O)O)ccc1-c1ccc(Cl)cc1 3.68%
NC(=O)Nn1c(CCC(=O)O)ccc1-c1ccc(F)cc1 4.46%
Cc1nc(-c2cc(C#N)c(Sc3cccc(C(F)(F)F)c3)nc2C)cs1 -11.1%

From PubChem BioAssay AID1117319 (Southern Research Institute, 2015)
